Source: PubChem BioAssay
A selection: hits, their analogues and other compounds. The true share with any hit is near 4.5%.
tim10-1 inh: tim10-1 yeast growth inhibition; S. cerevisiae tim10-1 ts strain growth, BacTiter-Glo, 24 h; inhibition, % at 20 µM; 330,000 tested, 2.2% active; AID 463190;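 active = inhibition of at least 40%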;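 also: mutant grown at 25 °C; 0% = DMSO wells with yeast and 100% = wells holding no yeast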
PfHsp90 yeast 2: growth inhibition of yeast expressing Plasmodium Hsp90 | 310,000 tested, 0.32% active | AID 504621 | S. cerevisiae expressing PfHsp90, BacTiter-Glo ATP, 48 h; yeast lacking PDR1 and PDR3 efflux regulators | inhibition, % at 9.4 µM;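 active = every replicate shows inhibition above about 80%, whatever the replicate mean, limit read from the data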;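 also: 0% = DMSO neutral controls and 100% = 20 µM radicicol positive controls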
SKKanGAS inh: SKKanGAS growth inhibition. S. pyogenes SKKanGAS, kanamycin growth, BacTiter-Glo, 6 h. inhibition, % at 7.5 µM. 300,000 tested, 1.3% active;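 active = mean replicate score, as percent of positive control median, at least 50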;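 also: strain carries kanamycin resistance gene driven by streptokinase promoter and grows in 40 µg/ml kanamycin; loss of luminescence reflects streptokinase promoter inhibition or plain growth inhibition; 0% = median of DMSO wells and 100% = positive control at its reference dose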
TIM10 inh: inhibits growth of TIM10 yeast strain; S. cerevisiae TIM10 strain growth, BacTiter-Glo luminescence, 24 h; inhibition, % at 10 µM; 330,000 tested, 1.4% active; AID 463195;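 active = inhibition of 40% or more at the single tested concentration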;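 also: wild-type TIM10 isogenic control strain grown at permissive 25 °C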
NLRP3 yeast inh: inhibitors of NALP3 inflammasome in yeast; Yeast reconstituted NLRP3/ASC/caspase-1, beta-gal luminescence, 24 h; inhibition, % at 10 µM; 330,000 tested, 0.39% active; AID 2825;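 active = inhibition of 50% or more; inactive = inhibition below 50%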;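 also: plate controls were induced DMSO wells for no effect and uninduced yeast grown without galactose for full effect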
tim23-1 inh: tim23-1 yeast growth inhibition; 330,000 tested, 1.3% active; S. cerevisiae tim23-1 growth, BacTiter-Glo luminescence, 24 h; inhibition, % at 20 µM;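 active = growth inhibition of the mutant yeast at or above 50%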;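 also: temperature-sensitive mutant grown at 25 °C; plate controls were DMSO-treated mutant yeast for no effect and medium wells lacking yeast for full effect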
NALP3 confirm: NALP3 inhibition confirmation in yeast. AID 435006. inhibition, % at 10 µM. shares compounds with NLRP3 yeast inh. 1,300 tested, 81% active. yeast expressing human NALP3, luminescence; in the data active = inhibition above about 48%
Casp1-ASC yeast: active in yeast caspase-1-ASC counter-screen for NALP3 inhibitors. shares compounds with NLRP3 yeast inh. yeast expressing Caspase-1-ASC, luminescence counter screen. inhibition, % at 10 µM. 1,000 tested, 66% active. AID 488784
NALP3 retest: yeast NALP3 inhibition, confirmed on retest; shares compounds with NLRP3 yeast inh; yeast expressing human NALP3, luminescence read-out; inhibition, % at 10 µM; 1,000 tested, 53% active; AID 488794
tim10-1 confirm: tim10-1 yeast growth inhibition, confirmed; shares compounds with tim10-1 inh; S. cerevisiae tim10-1 ts strain growth, BacTiter-Glo, 24 h; inhibition, % at 20 µM; 7,400 tested, 56% active;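 active = inhibition of yeast growth at or above a set limit in either of two repeat tests at 20 µM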;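 also: tim10-1 mutant grown at permissive 25 °C to find synthetic lethal compounds; 0% = DMSO yeast wells and 100% = medium wells without yeast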
tim10 confirm: TIM10 yeast growth inhibition, confirmed. shares compounds with TIM10 inh. S. cerevisiae tim10 strain growth, BacTiter-Glo luminescence, 24 h. inhibition, % at 10 µM. 4,600 tested, 63% active. AID 463215;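 active = inhibition of yeast growth at or above a set limit in either of two replicates at 10 µM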;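 also: this counterscreen used the strain with wild-type TIM10; 0% = yeast with DMSO and 100% = medium wells lacking yeast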
tim23-1 conf: tim23-1 yeast growth inhibition, confirmed | 4,400 tested, 83% active | inhibition, % at 20 µM | S. cerevisiae tim23-1 growth, BacTiter-Glo luminescence, 24 h | shares compounds with tim23-1 inh;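 active = inhibition above about 39% in either of two replicate wells at 20 µM, limit read from the data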;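 also: temperature-sensitive tim23-1 mutant grown at 25 °C; 0% = DMSO wells with yeast and 100% = medium wells without yeast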
An asterisk follows results filed as active; / = no result given; ! = not active in a repeat. Rule as the data show it, unless noted: active = inhibition above about 50%; inactive = the rest.

SMILES	tim10-1 inh	PfHsp90 yeast 2	SKKanGAS inh	TIM10 inh	NLRP3 yeast inh	tim23-1 inh	NALP3 confirm	Casp1-ASC yeast	NALP3 retest	tim10-1 confirm	tim10 confirm	tim23-1 conf
CC(C)c1nnc(NC(=O)C2CCCN2C(=O)Nc2ccc(F)cc2)s1 (stereo not given)	7	-8	-18	-14	21	0	/	/	/	/	/	/
O=C1CN(S(=O)(=O)c2cc(Br)ccc2Br)CCN1	-8	6	/	0	12	-9	/	/	/	/	/	/
CC(C(=O)OCC(=O)N1CCCCC1)N1C(=O)c2ccccc2C1=O (stereo not given)	1	-27	/	0	11	15	/	/	/	/	/	/
COc1ccccc1C(=O)Nc1nc2ccccc2[nH]1	67*	99*	90*	68*	60*	85*	78*	79*	31	66*	55*	83*
CCOC(=O)N1CCN(Cc2cc(=O)oc3ccc4ccccc4c23)CC1	30	3	-8	25	16	35	/	/	/	/	/	/
CN=C1S/C(=C\c2ccc(O)c(Br)c2)C(=O)N1C	56*	28	29	37	68*	62*	84*	78*	72*	50*	/	63*
Cc1nccn1CC(=O)c1ccc(O)c(O)c1	1	9	/	0	5	-10	/	/	/	/	/	/
O=C(Nc1cccc2nsnc12)c1cccs1	16	-24	-3	69*!	70*!	61*!	89*	78*	61*	/	58*	76*
Cc1nc2ccc(NC(=O)c3cccs3)cc2s1	18	15	27	46*	65*	48	77*	62*	71*	/	27	/
Cc1ccc(Nc2cc(C)nn2-c2nc(C)cc(=O)[nH]2)cc1	63*	105*	92*	76*	76*	68*	81*	97*	93*	47*	-17	52*
O=C(Nc1cccc(Cl)c1)c1ccc2c(=O)n3c(nc2c1)CCCCC3	45*	3	5	73*	70*	54*	66*	/	/	30	-15	80*
CN(C(=O)COC(=O)c1ccc(Br)c(S(=O)(=O)N2CCOCC2)c1)C1CCCCC1	13	5	/	3	8	27	/	/	/	/	/	/
Cc1cc2nc(-c3ccc[nH]c3=O)n(Cc3ccc(F)cc3)c2cc1C	20	17	-2	3	21	23	/	/	/	/	/	/
CCOC(=O)N1C(=O)C2(CCCCC2)N(c2ccccc2Cl)C1=S	60*	-22	2	57*	64*	78*	67*	34	51*	52*	-2	68*
Cc1cc(F)ccc1S(=O)(=O)Nc1ccccc1C(=O)NCc1cccnc1	0	-3	-4	7	9	9	/	/	/	/	/	/
COc1cc2c(C#CCCCO)c(-c3ccsc3)oc(=O)c2cc1OC	-4	5	/	-5	0	-6	/	/	/	/	/	/
COc1ccc(C(=O)N=C2SC3CS(=O)(=O)CC3N2Cc2ccccc2)cc1OC (stereo not given)	3	6	1	9	3	5	/	/	/	/	/	/
COc1ccc(C(=O)CC(=O)Nc2ccc([N+](=O)[O-])cc2)cc1	13	-11	4	35	67*	64*	75*	78*	82*	/	/	74*
Cc1ccc(C(=O)Nc2scc(-c3ccccc3)c2C(=O)O)cc1	85*	35	34	82*	79*	86*	78*	86*	82*	83*	91*	87*
CC1(C)CC(=O)C(=Cc2cn(-c3ccccc3)nc2-c2ccccc2)C(=O)C1	15	28	-4	64*	54*	64*	83*	8	-12	/	20	34
CC(C1CC2CCC1C2)n1c(COc2ccccc2F)nnc1SCC(N)=O (stereo not given)	20	6	6	10	14	12	/	/	/	/	/	/
CC(Oc1ccc(Br)cc1)C(=O)Nc1nc(-c2ccccn2)cs1 (stereo not given)	45*	/	87*	37	51*	70*	77*	89*	81*	19	/	50*
O=c1c2ccc(Cl)cc2nc(-c2cccc(C(F)(F)F)c2)n1O	33	-104	97*	27	52*	56*	63*	44	52*	/	/	48*
COc1ccc(N2Cc3ccccc3C2=O)cc1	-18	-7	13	-8	43	15	/	/	/	/	/	/
CCOC(=O)C1(NC(=O)C2(NC(=O)CN3C(=O)c4ccccc4C3=O)CCCC2)CCCC1	/	22	/	/	/	/	/	/	/	/	/	/
SMILES	tim10-1 inh	PfHsp90 yeast 2	SKKanGAS inh	TIM10 inh	NLRP3 yeast inh	tim23-1 inh	NALP3 confirm	Casp1-ASC yeast	NALP3 retest	tim10-1 confirm	tim10 confirm	tim23-1 conf
CCCCCCCCCCCCCCCC[N+](C)(C)CCN(Cc1ccc(OC)cc1)c1ncccn1	97*	106*	/	95*	52*	93*	21	/	/	98*	99*	96*
CCOC(=O)c1c(Nc2ccccc2N)cc(C)nc1C	1	-17	/	-4	16	9	/	/	/	/	/	/
CC(C)N=c1cc2n(-c3ccc(Cl)cc3)c3ccccc3nc-2cc1Nc1ccc(Cl)cc1	41*	11	98*	24	56*	58*	68*	/	/	2	/	57*
O=C(Nc1ccc(Nc2ccccc2)cc1)c1ccc(Br)o1	41*	4	17	39	66*	52*	76*	76*	74*	33*	/	80*
Cc1cccc(C(=O)O/N=C(\N)Cc2cccc3ccccc23)c1	43*	34	9	77*	53*	81*	65*	48	64*	30*	84*	64*
CCCCCCCCCn1c2c(c(=N)c3c1CCC3)CCCC2	52*	0	3	51*	68*	80*	85*	54*	70*	56*	46*	83*
O=C(/C=C/c1ccc(Cl)cc1)OCC(=O)c1ccc[nH]1	0	-14	/	-2	2	5	/	/	/	/	/	/
CC(C)(C)n1nc2c(c1NC(=O)c1ccc(C(F)(F)F)cc1)CS(=O)(=O)C2	-23	27	-2	10	12	0	/	/	/	/	/	/
Cc1c(C)c2cccnc2c2ncccc12	38	124*	/	57*	78*	69*	86*	96*	86*	/	62*	45*
CCN1/C(=C/C=C/c2oc3ccc4ccccc4c3[n+]2CC)Oc2ccc3ccccc3c21	54*	/	/	62*	59*	69*	61*	/	/	56*	68*	64*
